Data on 93 compounds can be found in PubChem BioAssay AID463173 (ICCB-Longwood Screening Facility, Harvard Medical School, 2010).

The whole screen tested about 52,000 compounds, of which about 1,700 (3.3%) were called active. Shown is part of a subset that was picked to be rich in actives. Unmarked numbers belong to inactive results. No stated cut-off is given here; in the data, active means survival mostly below about 52% (no sharp cut-off); inactive means mostly above about 56%.

The test system of this test is Wild type. Put plainly: growth inhibition of S. aureus wild type versus tarO mutant, primary screen, teichoic acid synthesis inhibitors, RN4220, OD600 (AID 463173). As to conditions: S. aureus RN4220 wild type/DeltatarO growth, OD600, 18 h, stronger effect = lower value, screened at 18.75 µg/mL (by protocol).
Regarding `Cc1nn(CC(=O)NCc2ccc(N(C)C)cc2)c(=O)c2c(C)n(-c3ccc(Cl)cc3)nc12`, the survival was 95%.
`CN(CC(=O)NCc1ccc(Cl)cc1)S(=O)(=O)c1ccc2c(c1)c(=O)n(C)c(=O)n2C`: the survival was 81%.
The result for `CCCCCOc1ccc(/C=C/C(=O)Nc2sc(C)c(C)c2C(=O)OCC)cc1OC` reads 132%.
The result for `Cc1ccc(NCc2nc3ccccc3n2CCOc2ccccc2)cc1` reads -20% (active).
On to `CSc1nc2sc3c(c2c(=O)n1-c1ccccc1C)CCCC3`, for which the survival was 99%.
For `Cc1oc(-c2cccc(Cl)c2)nc1CN1CCCC(C(=O)NCCc2ccc(Cl)cc2)C1` (stereo not drawn), the survival is -2% (active).
The result for `COC(=O)C1CCN(C(c2ccccc2Cl)c2sc3nc(-c4ccco4)nn3c2O)CC1` (stereo not drawn) reads 80%; that for `COc1ccc(C(C(=O)NCc2ccccc2)N(Cc2ccco2)C(=O)c2cnccn2)cc1` (stereo not drawn), 101%; that for `CC1=C(C(=O)Nc2ccccc2)C(c2ccc(O)cc2)n2nc(-c3ccc(Cl)cc3)nc2N1` (stereo not drawn), 82%.
Regarding `Cc1nn2c(=O)cc(COC(=O)Cc3ccccc3)nc2s1`, the survival is 80%.
As for `Cc1ccc(-n2ncc3c(NCCC4=CCCCC4)ncnc32)cc1C`, the survival was 131%.
For `COC(=O)c1cc2oc3ccccc3c2n1Cc1nc(-c2cccc(C)c2)oc1C`, the survival is 72%.
The result for `CCN(CC)C1=C(C(=O)c2ccccc2)NS(=O)(=O)c2ccccc21` reads 103%; that for `CCN(C(=O)Cn1c(C(=O)OC)cc2oc3ccccc3c21)c1cccc(C)c1`, 24% (active).
Turning to `COc1cccc(CCNC(=O)c2cnc3sc(N4CCCCCC4)nn3c2=O)c1`, the survival was 80%.
With `Clc1ccc(CCNC(c2ccc(Cl)cc2)c2nnc(-c3ccccc3)o2)cc1` (stereo not drawn) the figure was 86%; with `O=C(CSc1nc2ccsc2c(=O)n1Cc1ccc(F)cc1)NCc1ccc(Cl)cc1`, 81%.
With `CCOC(=O)c1[nH]c2c(c1Cc1ccccc1C)C(=O)CC(c1ccccc1)C2` (stereo not drawn) the figure was 95%.
The result for `Cc1ccc2c(c1)sc1nc(=O)n(-c3ccc(Cl)cc3)c(=O)n12` reads 77%; that for `O=C(Nc1cc(F)ccc1F)c1ccc(CN2CC(=O)N3CCCCC3C2=O)cc1` (stereo not drawn), 76%.
Take `COc1ccccc1CCNC(=O)c1cc2ccccn2n1`: the survival is 152%.
The result for `CCC(=O)C1=C(c2cccc([N+](=O)[O-])c2)N(C(=O)CC)n2c(nnc2-c2ccccc2)S1` reads 0% (active).
The result for `COc1ccc(CNCc2ccc3c(c2)n(C)c(=O)n3C)cc1` reads 90%; that for `Cc1cc(C)c2nc(NC(=O)c3ccc(S(=O)(=O)N4CCC(C)CC4)cc3)sc2c1`, 79%.
Consider `Cc1cccc(-c2nc3c4ccccc4n(Cc4cccc(Cl)c4)c(=O)n3n2)c1`, for which the survival was 113%.
The result for `Fc1ccc(CNc2nc(-c3ccc(Cl)cc3)cc(C(F)(F)F)n2)cc1` reads -5% (active); that for `C=CCc1ccccc1OCCSc1nc(-c2ccccc2F)nc2cc(=O)[nH]n12`, 80%; that for `COc1cccc(N2CCN(c3ncnc4c3nc3n4CCCCC3)CC2)c1`, -3% (active).
With `COc1ccc(NC(=O)CCc2nc3cccnc3n2-c2ccccc2)c(OC)c1` the figure was 68%; with `CC1CCCc2sc3nc(SCC(=O)c4ccc(Br)cc4)nc(N)c3c21` (stereo not drawn), 66%.
With `Cc1cc(C)cc(NC(=O)Cn2c(-c3cncs3)nc3ccccc32)c1` the figure was 63%.
As to `COC(=O)c1ccc(NC(=O)C(=O)NCCc2csc3nc(-c4ccccc4F)nn23)cc1`, the survival is 60%.
With `COc1ccc(Cl)cc1NC(=O)NCCc1c(C)nn(C)c1C` the figure was -3% (active); with `COc1cccc(CC(=O)Nc2ccc(-c3nc4ccccc4s3)cc2Cl)c1`, 73%.
`COc1cccc(NC(=O)C2CC(=O)N(c3ccc(Br)cc3)C2)c1` (stereo not drawn): the survival is 63%.
The result for `CNC(=S)N(Cc1cccnc1)Cc1cc2cc(OC)ccc2[nH]c1=O` reads 112%; that for `CCCn1c2ccccc2c2cnn(CC(=O)NCC3CCN(Cc4ccccc4C)CC3)c(=O)c21`, 14% (active).
With `CSc1ccc(-c2nc3cccc(C)n3c2Nc2ccc(Cl)cc2)cc1` the figure was 101%.
The result for `Cc1cc(C)c(S(=O)(=O)NCC(c2ccco2)N2CCN(c3ccccc3)CC2)c(C)c1` (stereo not drawn) reads 85%.
For the compound `Cc1ccc(C)c(Cn2c(=O)n(Cc3ccc4c(c3)OCO4)c(=O)c3oc4ccccc4c32)c1`, the survival was 89%.
`COc1ccc(OCC(=O)OCc2cc(=O)n3nc(-c4cccs4)sc3n2)cc1`: the survival was 87%.
The result for `C#CCSc1nc2sc3c(c2c(=O)n1Cc1ccccc1)CCCC3` reads 44%; that for `CCc1ccc(NCc2cc3cc(OC)c(OC)cc3n(CC(=O)Nc3cc(C)ccc3C)c2=O)cc1`, 63%.
The result for `Cc1ccccc1-c1nnc(CN2CCN(c3cc(Cl)ccc3C)CC2)o1` reads 86%.
In the case of `Cc1ccc(Cn2c(CN3CCC(C(=O)O)CC3)cc3ccccc32)cc1`, the survival is 82%.
The result for `O=C(COc1ccc(Cl)cc1)Nc1ccc(O)c(-c2nc3ccccc3s2)c1` reads 69%; that for `CCCNC(=O)c1cc2n(n1)CCCN(Cc1ccc(C)cc1)C2=O`, 129%; that for `Cc1csc2nc(COC(=O)c3cccc(NC(=O)c4cccc(Cl)c4)c3)cc(=O)n12`, -1% (active).
The result for `CCN(Cc1ccccc1)c1nc2c(S(=O)(=O)c3ccccc3)nnn2c2ccc(Cl)cc12` reads 88%; that for `CC(C)(C)OC(=O)N1CCC(c2c(C(=O)NCc3ccccc3)cnn2-c2ccc(F)cc2)CC1`, 133%; that for `O=C(Cn1c(-c2cccs2)cc2ccccc21)NCc1ccccc1Br`, 120%.
With `CCCCNC(=O)c1cnc2c(-c3ccc(OCC)c(OCC)c3)c(C)nn2c1-c1ccccc1` the figure was 80%; with `COc1ccc(CNC(=O)c2cccn2-c2nnc(N3CCCCC3)s2)c(OC)c1`, -2% (active).
As for `COc1ccc(S(=O)(=O)N/N=C(/C2CCCCC2)C(F)(F)F)cc1`, the survival was 111%.
With `COC(=O)c1cc2sc(C)cc2n1Cc1ccc(F)cc1Cl` the figure was 65%; with `Oc1c(C(c2ccc(Cl)cc2)N2CCC3(CC2)OCCO3)sc2nc(-c3ccco3)nn12` (stereo not drawn), 0% (active); with `CCCCOc1ccc(Cn2c(=O)oc3ccc(C)cc32)cc1`, 58%.
On to `COc1ccc(S(=O)(=O)N2CCN(Cc3ccc4c(c3)OCO4)CC2)cc1OC`, for which the survival was 78%.
The result for `CC(=O)c1ccc(NC(=O)c2cc3c([nH]c2=O)CC(c2ccccc2)CC3=O)cc1` (stereo not drawn) reads 85%.
In the case of `Cc1c(C(=O)N2CCCC2)oc2c1-c1nn(CC(=O)NCc3cccc(F)c3)cc1CC2`, the survival is 85%.
With `Cc1cccc(NC(=O)c2ccc(F)c(S(=O)(=O)N3CCC4(CC3)OCCO4)c2)c1` the figure was 71%.
With `CCc1ccc(NC(=O)c2cnc3sc(N4CCCC4)nn3c2=O)cc1` the figure was 85%; with `COCCn1c(CNC(=O)c2ccccc2C)nc2cccnc21`, 69%.
For the compound `CCOc1cc(C(=O)NCc2nc(-c3cccc(C)c3)no2)cc(OCC)c1OCC`, the survival is 89%.
With `CC1CCN(CC(=O)N2CCCc3c2c(=O)oc2ccc(OCc4ccccc4)cc32)CC1` the figure was 86%; with `Cc1c(-c2cccc(NC(=O)C(C)(C)C)c2)nc2ncccn12`, 71%.
With `Cc1cc(C)n(-c2nc3ccccc3nc2N2CCN(c3cccc(C)c3C)CC2)n1` the figure was -1% (active); with `Cc1cccc(C)c1NC(=O)c1ccc2c(c1)nnn2C1CCCC1`, -6% (active); with `COc1cccc(/C=N/NC(=O)COc2c(C)cccc2C)c1O`, 113%.
The result for `COc1cc2ccccc2cc1C(=O)Nc1cccc(-c2nc3ccccc3o2)c1` reads 1% (active).
Turning to `COc1ccc2cc(C(=O)NCc3ccc4c(c3)CCN4C(=O)c3ccc(F)cc3)[nH]c2c1`, the survival is 68%.
For the compound `CC(C)c1ccc(C(=O)CC2(O)C(=O)N(CCc3ccccc3)c3ccc(Cl)cc32)cc1` (stereo not drawn), the survival is 33%.
The result for `O=C(NC1CCCC1)C(c1ccccc1)N(Cc1ccccc1F)C(=O)c1ccco1` (stereo not drawn) reads 118%.
On to `CCc1nn2c(-c3ccccc3OC)ccnc2c1-c1ccccc1`, for which the survival is -12% (active).
With `CC1CCN(C(=O)Cn2c(=O)n(CC3CCC(C(=O)NC(C)C)CC3)c(=O)c3sccc32)CC1` (stereo not drawn) the figure was 78%; with `Cc1ccc(NC(=O)Cn2cc(C#N)c3ccccc32)cc1`, 113%; with `COc1ccc(C2c3c(-c4ccc(F)cc4)n[nH]c3C(=O)N2c2ccccc2)cc1OC` (stereo not drawn), 134%.
The result for `Cc1cc(=O)n(Cc2c(F)cccc2Cl)c2c1c(C)nn2C` reads 71%; that for `Cc1ccccc1NC(=O)CSc1nc2ccc(NC(=O)COc3ccccc3F)cc2s1`, 81%; that for `CCCCNC(=O)CSc1c2c(nc3ccc(Cl)cc13)CCCC2`, 66%.
The result for `Cc1nc2c(C(=O)NCCc3ccc(Cl)cc3)c[nH]n2c(=O)c1Cc1ccc(Cl)cc1` reads -14% (active); that for `O=C(CSCc1ccccc1Cl)N/N=C/c1ccc(O)cc1O`, 122%; that for `CCN1CCC(N(Cc2ccc(F)cc2)C(=O)Nc2ccc(C)c(F)c2)CC1`, 87%.
As to `O=C(NCC(c1ccco1)S(=O)(=O)c1cccs1)c1ccc(F)c(F)c1` (stereo not drawn), the survival is 78%.
The result for `Fc1cccc(CSc2nc(NCCc3ccccc3)c3ccccc3n2)c1` reads -3% (active); that for `Cc1ccc(Nc2c(-c3ccc(C)o3)nc3cccc(C)n23)cc1`, 21% (active); that for `CCOC(=O)c1cnc2c(OC)cccc2c1Nc1cccc(O)c1`, 73%.
With `CCC1CCc2c(sc(NC(=O)C3c4ccccc4Oc4ccccc43)c2C(=O)OC)C1` (stereo not drawn) the figure was 80%; with `Cc1ccc(-c2nc(CCNC(=O)C(=O)Nc3ccc(C)cc3C)cs2)cc1`, 53%.
With `O=C(CN1C(=O)C(c2ccc(F)cc2)=NC12CCCCCC2)Nc1ccc(F)c(Cl)c1` the figure was 76%; with `COc1ccc(NC(=O)c2cc3c(=O)n(Cc4cccnc4)ccc3nc2C)c(OC)c1`, 88%; with `Cc1ccc2oc(=O)n(CCNC(=O)Nc3ccc(C)c(F)c3)c2c1`, 108%.
Turning to `CCN1c2ccccc2-c2nc(SCC(=O)NCc3ccccc3)ncc2S1(=O)=O`, the survival is 74%.
